TcdB GH inh = blocks C. difficile toxin B glycohydrolase activity | P18177 | TcdB glycohydrolase enzymatic assay, plate reader | inhibition, % at 9.99 µM | hit rate 0.24% among 350,000 | AID 652162; in the data active = inhibition above about 10%
Target sequence (P18177 whole entry, looked up): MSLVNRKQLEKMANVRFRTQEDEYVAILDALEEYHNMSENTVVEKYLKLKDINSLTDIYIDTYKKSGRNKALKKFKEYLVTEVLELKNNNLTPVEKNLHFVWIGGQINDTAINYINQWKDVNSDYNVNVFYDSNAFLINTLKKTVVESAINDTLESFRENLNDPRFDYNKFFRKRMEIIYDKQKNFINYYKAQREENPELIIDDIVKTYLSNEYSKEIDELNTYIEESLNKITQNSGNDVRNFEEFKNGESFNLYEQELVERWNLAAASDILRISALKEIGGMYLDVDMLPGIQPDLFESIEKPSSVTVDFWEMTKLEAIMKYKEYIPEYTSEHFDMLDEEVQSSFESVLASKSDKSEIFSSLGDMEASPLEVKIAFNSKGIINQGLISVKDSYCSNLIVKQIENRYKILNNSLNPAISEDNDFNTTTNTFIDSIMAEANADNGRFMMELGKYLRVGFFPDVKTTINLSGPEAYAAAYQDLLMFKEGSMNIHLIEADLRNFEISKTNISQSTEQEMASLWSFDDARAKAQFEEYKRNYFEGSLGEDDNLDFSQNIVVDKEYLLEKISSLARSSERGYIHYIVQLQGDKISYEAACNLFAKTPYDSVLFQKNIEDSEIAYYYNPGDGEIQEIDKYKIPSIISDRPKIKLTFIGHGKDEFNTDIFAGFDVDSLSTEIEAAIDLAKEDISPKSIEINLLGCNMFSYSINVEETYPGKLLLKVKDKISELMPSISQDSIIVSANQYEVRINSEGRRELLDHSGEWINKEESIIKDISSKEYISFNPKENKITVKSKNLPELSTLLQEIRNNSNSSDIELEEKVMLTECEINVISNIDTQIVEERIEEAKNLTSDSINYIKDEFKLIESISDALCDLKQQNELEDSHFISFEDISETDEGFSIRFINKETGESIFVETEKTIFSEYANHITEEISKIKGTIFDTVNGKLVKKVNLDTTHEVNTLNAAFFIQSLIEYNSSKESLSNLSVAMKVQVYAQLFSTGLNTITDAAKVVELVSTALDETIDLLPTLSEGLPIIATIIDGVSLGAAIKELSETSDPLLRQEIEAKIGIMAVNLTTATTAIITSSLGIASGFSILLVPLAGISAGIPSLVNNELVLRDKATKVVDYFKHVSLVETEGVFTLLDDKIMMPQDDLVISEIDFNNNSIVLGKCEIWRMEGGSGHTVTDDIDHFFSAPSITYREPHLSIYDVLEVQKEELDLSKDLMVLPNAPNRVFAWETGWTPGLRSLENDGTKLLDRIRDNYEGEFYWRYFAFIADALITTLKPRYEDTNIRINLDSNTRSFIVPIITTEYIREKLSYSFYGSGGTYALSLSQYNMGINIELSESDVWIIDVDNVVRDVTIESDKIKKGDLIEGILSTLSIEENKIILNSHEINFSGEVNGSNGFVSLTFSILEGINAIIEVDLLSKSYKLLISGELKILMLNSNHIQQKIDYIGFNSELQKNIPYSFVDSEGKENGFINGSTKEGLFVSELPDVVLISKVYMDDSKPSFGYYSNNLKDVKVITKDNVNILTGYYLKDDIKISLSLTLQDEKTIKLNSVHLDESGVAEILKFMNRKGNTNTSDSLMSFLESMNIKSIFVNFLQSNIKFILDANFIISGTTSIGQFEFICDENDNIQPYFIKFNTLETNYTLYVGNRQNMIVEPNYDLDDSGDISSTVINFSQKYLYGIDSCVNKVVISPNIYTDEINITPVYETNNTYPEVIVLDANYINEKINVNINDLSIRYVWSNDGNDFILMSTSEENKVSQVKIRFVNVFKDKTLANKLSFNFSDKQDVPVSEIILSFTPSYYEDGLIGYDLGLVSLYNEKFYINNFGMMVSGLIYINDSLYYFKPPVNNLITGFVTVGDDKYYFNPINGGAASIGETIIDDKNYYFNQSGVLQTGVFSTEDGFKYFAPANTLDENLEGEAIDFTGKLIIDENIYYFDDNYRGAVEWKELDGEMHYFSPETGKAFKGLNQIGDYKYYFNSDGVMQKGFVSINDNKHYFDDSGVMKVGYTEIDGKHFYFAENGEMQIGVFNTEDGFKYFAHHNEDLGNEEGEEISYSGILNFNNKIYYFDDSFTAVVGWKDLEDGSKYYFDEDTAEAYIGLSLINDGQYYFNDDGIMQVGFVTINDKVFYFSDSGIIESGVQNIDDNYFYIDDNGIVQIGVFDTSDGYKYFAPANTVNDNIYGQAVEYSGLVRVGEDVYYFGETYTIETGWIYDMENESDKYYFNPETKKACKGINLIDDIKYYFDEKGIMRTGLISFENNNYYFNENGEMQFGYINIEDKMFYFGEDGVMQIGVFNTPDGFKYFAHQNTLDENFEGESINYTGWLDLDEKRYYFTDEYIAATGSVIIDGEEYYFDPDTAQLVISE
GDH-TPI inh = inhibits GDH-TPI coupling enzymes, artifact for Mtb FBA screen; GDH-TPI coupled enzyme counterscreen, NADH absorbance; inhibition, % at 4.8 µM; hit rate 1.2% among 360,000; in the data active = inhibition above about 30%;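 also: 0% = DMSO wells and 100% = wells lacking the enzyme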
PrPC surface inh = reduces human prion protein on the cell surface; P04156; cell surface PrPC, TR-FRET read-out; inhibition, % at 13.8 µM; hit rate 0.43% among 370,000; in the data active = inhibition above about 24%; also: 0% = median of the test wells and 100% = reference compound wells
Mtb FBA inh = inhibits M. tuberculosis FBA enzyme; P9WQA3; purified M. tuberculosis FBA, fluorescence read-out; inhibition, % at 1 µM; hit rate 2.3% among 360,000; in the data active = inhibition above about 27%;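 also: 0% = vehicle and 100% = reference inhibitor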
Yp Topo-I inh = blocks Yersinia pestis topoisomerase I activity; hit rate 0.064% among 360,000; Y. pestis Topo-I cleavage product accumulation, plate reader; activity, % at 10 µM; AID 504884; in the data active = activity above about 50%, passing the limit was not always enough
An asterisk follows results filed as active. The list is not random: actives were taken first. Their share in the collection is about 3.2%.

Results for C(=N\NC1=NCCCCC1)/c1c[nH]c2ccccc12 ?
TcdB GH inh: 1; GDH-TPI inh: 39*; PrPC surface inh: -5; Mtb FBA inh: -4; Yp Topo-I inh: -1

Results for COc1ccc(/C=N/NC(=O)c2cc(C)oc2C)cc1OCc1ccccc1 ?
TcdB GH inh: 1; GDH-TPI inh: 32*; PrPC surface inh: 0; Mtb FBA inh: -1; Yp Topo-I inh: 9

What do the screens show for `COC(=O)c1cc2c(s1)-c1cc(F)ccc1OC2`?
TcdB GH inh: 0; GDH-TPI inh: 31*; PrPC surface inh: 0; Mtb FBA inh: 62*; Yp Topo-I inh: -7

How did Cc1onc(-c2ccccc2Cl)c1C(=O)Nc1nnc(-c2cccc([N+](=O)[O-])c2)s1 do in these assays?
TcdB GH inh: 0; GDH-TPI inh: 35*; PrPC surface inh: -1; Mtb FBA inh: 3; Yp Topo-I inh: -1

How did NC(=S)N/N=C/c1cccc(/C=N/NC(N)=S)c1 do in these assays?
TcdB GH inh: 0; GDH-TPI inh: 37*; PrPC surface inh: -3; Mtb FBA inh: -1; Yp Topo-I inh: -3

How did C[C@H](O)[C@@H]1C(=O)N2CCc3c([nH]c4c(-c5ccccc5)cccc34)[C@@H]2C[C@@H]1N(C)C(=O)NC1CCCCC1 do in these assays?
TcdB GH inh: 0; PrPC surface inh: 1

What do the screens show for `C[C@@H]1CN([C@H](C)CO)C(=O)c2cccc(NC(=O)c3cnccn3)c2O[C@H]1CN(C)S(=O)(=O)c1cn(C)cn1`?
TcdB GH inh: 0

How did CCN(CC)S(=O)(=O)c1ccc(/C(O)=C(\C#N)c2nc3ccccc3n2C)cc1 do in these assays?
GDH-TPI inh: 39*; PrPC surface inh: -3; Mtb FBA inh: 2; Yp Topo-I inh: 1

Results for COc1ccc(-c2ccc([C@H]3[C@H](CO)N4C(=O)CN(C(=O)c5ccccn5)C[C@@H]34)cc2)cc1 ?
TcdB GH inh: 0

What do the screens show for `COc1ccc(CCNc2oc(-c3ccccc3OC)nc2C#N)cc1`?
GDH-TPI inh: 18; PrPC surface inh: 8; Mtb FBA inh: active; Yp Topo-I inh: 30

Results for CC(NC(=O)c1cc2c(=O)n3ccccc3nc2n(CC2CCCO2)c1=N)c1ccccc1 (stereo unspecified) ?
TcdB GH inh: 2; GDH-TPI inh: 18; PrPC surface inh: -36; Mtb FBA inh: active; Yp Topo-I inh: 1

What do the screens show for `Cc1ccnc(N2C(=O)c3ccccc3C2=O)c1`?
TcdB GH inh: 15*; GDH-TPI inh: -1; PrPC surface inh: -1; Mtb FBA inh: 0; Yp Topo-I inh: 6

What do the screens show for `CCCCNc1c(-c2ccc(SC(C)CC)c(OC)c2)nc2ccc(Cl)cn12` (stereo unspecified)?
TcdB GH inh: -1; GDH-TPI inh: 11; PrPC surface inh: 6; Mtb FBA inh: 16; Yp Topo-I inh: 18

Results for N#C/C(=C\c1ccc(Cl)cc1)c1nc2ncccc2[nH]1 ?
GDH-TPI inh: 39*; PrPC surface inh: -5; Mtb FBA inh: 22; Yp Topo-I inh: 2

How did Cc1cc(NN)nc(NS(=O)(=O)c2ccccc2)n1 do in these assays?
TcdB GH inh: -2; GDH-TPI inh: 0; PrPC surface inh: 1; Mtb FBA inh: -2; Yp Topo-I inh: -1

How did CC(=O)NC(Cc1ccccc1)C(=O)Oc1ccc2ccccc2c1 (stereo unspecified) do in these assays?
TcdB GH inh: 10*; GDH-TPI inh: 8; PrPC surface inh: -7; Mtb FBA inh: 5; Yp Topo-I inh: 13

How did CC1CC(C)CN(CCCNC(=O)c2cc3c(s2)-c2ccccc2OC3)C1 (stereo unspecified) do in these assays?
TcdB GH inh: 1; GDH-TPI inh: 15; PrPC surface inh: -21; Mtb FBA inh: active; Yp Topo-I inh: 8

What do the screens show for `COc1ccc(-c2cn3ccccc3n2)cc1`?
TcdB GH inh: 4; GDH-TPI inh: 12; PrPC surface inh: -5; Mtb FBA inh: 114*; Yp Topo-I inh: -7

How did CCOc1ccc(Nc2oc(-c3ccco3)nc2C#N)cc1 do in these assays?
GDH-TPI inh: 16; PrPC surface inh: -7; Mtb FBA inh: 4; Yp Topo-I inh: 0

Results for Cc1noc(C)c1NC(=O)Nc1ccc2c(c1)C(=O)N([C@H](C)CO)C[C@@H](C)[C@@H](CN(C)C(=O)Nc1ccc3c(c1)OCO3)O2 ?
TcdB GH inh: 0

How did Cc1ccc(N/N=C/c2c(O)n(-c3ccccc3)c(=O)[nH]c2=O)cc1 do in these assays?
TcdB GH inh: 14*; GDH-TPI inh: 30; PrPC surface inh: 6; Mtb FBA inh: -2; Yp Topo-I inh: 0

How did CC1(C)CC(=O)C2=C(C1)c1c(ccc3ccccc13)NC2c1ccc(C(=O)O)cc1 (stereo unspecified) do in these assays?
TcdB GH inh: 1; GDH-TPI inh: 6; PrPC surface inh: -3; Mtb FBA inh: active; Yp Topo-I inh: 6

How did COc1cc(Cn2nnc3ccccc32)ccc1O do in these assays?
TcdB GH inh: 18*; GDH-TPI inh: -3; PrPC surface inh: 0; Mtb FBA inh: 1; Yp Topo-I inh: -17

What do the screens show for `CC(C)CC#Cc1ccc2c(c1)O[C@H](CN(C)Cc1ccccc1F)[C@H](C)CN([C@@H](C)CO)S2(=O)=O`?
TcdB GH inh: 1

What do the screens show for `COc1cc(/C=C/C(=O)OCC(=O)N(C)Cc2ccccc2)cc(OC)c1OC`?
TcdB GH inh: 0; GDH-TPI inh: 13; PrPC surface inh: -10; Mtb FBA inh: 17; Yp Topo-I inh: 33

Results for S=c1[nH]cnc2sc(-c3ccccc3)cc12 ?
TcdB GH inh: 0; GDH-TPI inh: 52*; PrPC surface inh: 0; Mtb FBA inh: -3; Yp Topo-I inh: -2

What do the screens show for `CN(C)c1ccc(C=NNc2nc3c([nH]2)c(=O)n(C)c(=O)n3C)cc1`?
TcdB GH inh: -1; GDH-TPI inh: 47*; PrPC surface inh: -1; Mtb FBA inh: 15; Yp Topo-I inh: -5

How did Nc1ccc(-c2ncc(-c3ccccc3)o2)cc1 do in these assays?
TcdB GH inh: -1; GDH-TPI inh: 27; PrPC surface inh: 10; Mtb FBA inh: active; Yp Topo-I inh: -4

How did O=C1OC(c2ccc([N+](=O)[O-])cc2)=N/C1=C/N1CC2CC(C1)c1cccc(=O)n1C2 (stereo unspecified) do in these assays?
TcdB GH inh: 0; GDH-TPI inh: 21; PrPC surface inh: -36; Mtb FBA inh: 0; Yp Topo-I inh: 3

Results for COc1cc(/C=C(\C#N)c2nc3ccc(C)cc3[nH]2)c([N+](=O)[O-])cc1OC ?
GDH-TPI inh: 33*; PrPC surface inh: -14; Mtb FBA inh: 3; Yp Topo-I inh: 7

How did COc1ccc(/C=C/C(=O)Nc2ccc(S(=O)(=O)Nc3onc(C)c3C)cc2)cc1OC do in these assays?
TcdB GH inh: -1; GDH-TPI inh: 37*; PrPC surface inh: -3; Mtb FBA inh: 0; Yp Topo-I inh: 4

Results for COc1ccc2[nH]c(C(=O)N/N=C/c3ccccc3OC)cc2c1 ?
TcdB GH inh: 0; GDH-TPI inh: 38*; PrPC surface inh: 0; Mtb FBA inh: 5; Yp Topo-I inh: -6
